High-throughput results deposited in PubChem BioAssay by National Center for Advancing Translational Sciences (NCATS).
HP1b chromo inh – blocks HP1-beta chromodomain binding to methylated histone tails; Potency, µM (series often up to 114 µM), without a hit: at the top dose activity change, negative = inhibition, hits mostly inhibitors; P83916; 390,000 compounds, 0.56% hits; AlphaScreen HP1-beta / biotin-H3K9me3 peptide binding; also: nearly all actives have a fitted effect of over 70% in size
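HP1-beta protein (50 nM final) preincubated 30 min at room temperature with biotinylated H3(1-18)K9me3 peptide (50 nM) in PBS pH 7.4, 0.01% Tween-20, then compound added for 30 min. AlphaScreen streptavidin donor/nickel chelate acceptor beads (10 ug/mL final), 30 min dark, luminescence read.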
BAZ2B inh – inhibitors of human BAZ2B bromodomain. AlphaScreen BAZ2B-H3K14Ac peptide displacement. 360,000 compounds, 4.4% hits. Potency, µM (titrated, usually from 114 µM), for inactives: top-dose activity change, negative = inhibition, hits mostly inhibitors. Q9UIF8; also: % is scaled to controls: 0 for no effect and ±100 for the full control effect; nearly all actives have a fitted effect of over 60% in size
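Compounds, titrated to a top concentration of 110 uM, were incubated 30 min at room temperature with preformed BAZ2B/acetyl-K14 H3 peptide complex (50 nM each). Proximity signal was measured by AlphaScreen after 20 min with beads.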
JMJD2A Tudor – inhibitors of human JMJD2A Tudor domain | Potency, µM (highest dose often 114 µM), for the others: at the highest dose activity change, negative = inhibition, hits mostly inhibitors | AlphaScreen JMJD2A-Tudor / H3K4me3 peptide binding | 390,000 compounds, 4.4% hits | O75164 | AID 504339; also: % is scaled to controls: 0 for no effect and ±100 for the full control effect; nearly all actives have a fitted effect of over 50% in size
Target sequence (O75164 whole entry, looked up, the tested form may be a part): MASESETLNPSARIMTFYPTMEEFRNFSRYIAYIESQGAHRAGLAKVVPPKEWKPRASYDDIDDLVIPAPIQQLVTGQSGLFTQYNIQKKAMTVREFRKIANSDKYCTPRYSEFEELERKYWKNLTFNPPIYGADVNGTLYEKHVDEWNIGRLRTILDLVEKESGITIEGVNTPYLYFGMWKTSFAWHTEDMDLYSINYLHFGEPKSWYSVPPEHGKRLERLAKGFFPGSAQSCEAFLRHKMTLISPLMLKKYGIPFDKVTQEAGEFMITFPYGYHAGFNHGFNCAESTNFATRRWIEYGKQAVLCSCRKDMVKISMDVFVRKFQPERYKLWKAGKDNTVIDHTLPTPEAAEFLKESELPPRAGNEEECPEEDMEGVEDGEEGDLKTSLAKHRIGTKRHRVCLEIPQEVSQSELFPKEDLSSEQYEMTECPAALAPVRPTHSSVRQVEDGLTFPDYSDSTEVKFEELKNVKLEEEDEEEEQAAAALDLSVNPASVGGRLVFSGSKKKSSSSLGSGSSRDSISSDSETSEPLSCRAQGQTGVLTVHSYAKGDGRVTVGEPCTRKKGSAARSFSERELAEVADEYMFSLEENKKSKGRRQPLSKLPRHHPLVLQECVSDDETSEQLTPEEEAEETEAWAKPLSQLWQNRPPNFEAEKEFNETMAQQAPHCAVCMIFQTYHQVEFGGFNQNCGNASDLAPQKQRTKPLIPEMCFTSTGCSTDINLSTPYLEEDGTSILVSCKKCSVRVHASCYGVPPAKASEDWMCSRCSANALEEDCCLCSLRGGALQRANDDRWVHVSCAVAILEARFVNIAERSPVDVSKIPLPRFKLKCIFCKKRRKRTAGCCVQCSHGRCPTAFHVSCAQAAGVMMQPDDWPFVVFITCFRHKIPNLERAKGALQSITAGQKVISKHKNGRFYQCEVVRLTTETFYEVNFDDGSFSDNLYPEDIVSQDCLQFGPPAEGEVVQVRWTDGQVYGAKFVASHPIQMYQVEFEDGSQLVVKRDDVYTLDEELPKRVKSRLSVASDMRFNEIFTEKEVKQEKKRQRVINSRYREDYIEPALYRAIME
G9a inh – inhibitors of human histone lysine methyltransferase G9a. Q96KQ7. G9a H3K9 monomethylation, AlphaScreen, 2 h. Potency, µM (highest dose often 102 µM), without a hit: at the top dose activity, negative = inhibition, hits mostly inhibitors. 350,000 compounds, 8.8% hits. AID 504332; also: % is scaled to controls: 0 for no effect and ±100 for the full control effect; nearly all actives have a fitted effect of over 75% in size
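Compounds were preincubated with 20 nM G9a for 15 min, after which biotinylated H3K9 peptide (500 nM) and SAM (20 uM) started a 2 h room-temperature reaction. Monomethylated product was quantified by antibody-based AlphaScreen chemiluminescence.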
Sfp inh – inhibitors of Bacillus subtilis Sfp phosphopantetheinyl transferase. 310,000 compounds, 3.5% hits. Q9F4F7. Potency, µM, inactives show largest response in the series, negative = inhibition, most hits filed as inhibitors. Biochemical Sfp PPTase activity, qHTS;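 also: the enzyme is Sfp with the accession as filed and its product quenches rhodamine fluorescence; 0% = enzyme reaction without inhibitor and -100% = no enzyme wells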
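Compounds were incubated with enzyme (final 15 nM) for 15 min at room temperature before substrate addition started the reaction. Fluorescence at 525 nm excitation, 598 nm emission was recorded immediately and after 30 minutes.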
L3MBTL1 inh – blocks human L3MBTL1. Potency, µM (highest dose often 57.1 µM), for the others: at the top dose activity, negative = inhibition, most hits filed as inhibitors. AlphaScreen L3MBTL1–H3K9me1 peptide binding. 230,000 compounds, 0.66% hits. Q9Y468; also: % is scaled to controls: 0 for no effect and ±100 for the full control effect; nearly all actives have a fitted effect of over 60% in size
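L3MBTL1 50 nM + b-AHA-H3(1-15)K9me1 75 nM, 30 min RT; compound added, 30 min RT; streptavidin donor/Ni-chelate acceptor beads 10 ug/mL each final, 30 min RT dark; AlphaScreen read.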
Active calls of the source: *; ? = inconclusive; / = no result shown; [ ] = another dose, or the depositor's remark. In the library only some 12% were active in any assay of this set; here they are far more common. Calls follow the shape of the dose curve; as a rule, active = well fitted curve in the direction sought with a large enough effect; inconclusive = small, poorly fitted or top-dose-only effect, or another doubt; inactive = no such curve, though single readings can be large; an effect the other way counts as inactive or inconclusive. Potency is read from the fitted curve at half-maximal effect.

SMILES | HP1b chromo inh | BAZ2B inh | JMJD2A Tudor | G9a inh | Sfp inh | L3MBTL1 inh
C#CCN1C(=O)S/C(=C/c2cc(C)n(CC)c2C)C1=O | 29% | 18% | -23% | -2% | -6% | 27%
CCCCCC(=O)NNC(=S)NC(C)=O | -1% | 11% | 45µM* | 18µM* | 79µM* | 19%
CCCc1cc(=O)n2[nH]c(NC(=O)c3ccco3)nc2n1 | 23% | -26% | 6% | 79µM* | -8% | /
Cc1ccc(S(=O)(=O)Nc2cc3c(cc2NCc2ccccc2)n(C)c(=O)n3C)cc1 | ? | -31% | ? | 16µM* | / | /
CC(=NNc1nc2ccccc2o1)c1ncccn1 | -1% | / | 10µM* | / | / | /
COCCn1c(CNC(=O)c2cc([N+](=O)[O-])ccc2Cl)nc2cccnc21 | 15%[57 µM] | -1% | -20% | 1%[59 µM] | / | /
N#Cc1ccsc1NC(=O)c1cccc(-n2cnnn2)c1 | 3% | -9% | -5% | -11% | -8% | /
NC(=O)OC[C@@H]1[C@H](NC(=O)/C(=N/OCC(=O)O)c2csc(N)n2)C(=O)N1S(=O)(=O)O | / | / | / | 2%[12.7 µM] | ? | /
COc1ccc(N2CCN(C(CNS(=O)(=O)c3cccs3)c3cccnc3)CC2)cc1 (stereo not given) | -15% | ? | ? | 89µM* | 10% | /
CCCCC[C@H](O)/C=C/C=C\C/C=C\C=C\[C@@H](O)CCCC(=O)O | / | / | / | / | 10% | /
COC(=O)c1[nH]c(C)c(/C(O)=C2\C(=O)C(=O)N(CCN3CCOCC3)C2c2ccc(C)o2)c1C (stereo not given) | 9% | -19% | ? | 45µM* | 5% | 1%
CCOC(=O)/C=C1/N(C)c2ccccc2C1(C)C | 35% | -18% | -7% | 4% | 4% | /
COc1ccccc1NS(=O)(=O)c1ccc(NN=C2CCCCC2)c([N+](=O)[O-])c1 | ? | 8.9µM* | ? | 25µM* | -1% | ?
CN(C)c1ccc(NC(=O)Cn2nnc3sc4c(c3c2=O)CCC(C(C)(C)C)C4)cc1 (stereo not given) | -10% | ? | ? | 4.5µM* | / | /
O=c1[nH]c(=O)c2nc(-c3ccc(Cl)cc3)cnc2[nH]1 | ? | -11% | -10% | ? | 7% | 6%
Cc1[nH]n(-c2ccc(Br)cc2)c(=O)c1C=Nc1ccc(S(=O)(=O)Nc2nccs2)cc1 | 19% | ? | ? | 25% | -14% | -16%
CC(C)CCNC(=O)CN1C(=O)CCn2nc(-c3cn(C)c4ccccc34)cc21 | 16%[57 µM] | -18% | -29% | -17%[59 µM] | / | /
CCOc1ccc(/C=N/NS(=O)(=O)c2ccc(C)cc2)cc1OC | 37% | -4% | -9% | ? | -43% | 1%
COc1ccc(S(=O)(=O)Nc2cccc3ccc(O)cc23)cc1 | 4% | / | -13% | / | / | /
CCOc1ccc(C2CC(=O)Nc3nc(SCc4ccccc4C)[nH]c(=O)c32)cc1OC (stereo not given) | 0% | -2% | -26% | -5%[59 µM] | / | /
CCOc1ccc(NC(=O)CSc2oc(-c3ccco3)nc2S(=O)(=O)c2ccc(Cl)cc2)cc1 | 69% | ? | -25% | -34%[59 µM] | / | /
CCOC(=O)c1c(N)sc(=S)c2c1CCC2 | ? | 45µM* | ? | ? | 32µM* | ?
O=C(c1nc2ccc(Cl)cn2c1CN1CCCC1)N1CCc2ccccc2C1 | 9% | ? | ? | 79µM* | -4% | /
COc1cccc(OC)c1C(=O)Nc1nc2cc3c(cc2s1)OCO3 | 21% | -11% | -24% | 19% | 0% | /
COC(=O)CC1=NN(c2ccc(OC)cc2)C(=O)/C1=C\c1ccc(Cl)cc1 | ? | 50µM* | ? | 20µM* | 6% | -3%
SMILES | HP1b chromo inh | BAZ2B inh | JMJD2A Tudor | G9a inh | Sfp inh | L3MBTL1 inh
Cc1ccc(NCc2cccn2-c2nnc(N3CCC(C(=O)NCc4ccc(F)cc4)CC3)s2)cc1 | -7% | -9% | ? | -7%[59 µM] | / | /
CCNc1nc(NC(C)C)nc(N(C)C#N)n1 | 29% | -2% | -12%[11.4 µM] | / | -5% | 6%
CCN(CC)S(=O)(=O)c1cccc(-c2n[nH]c(=S)n2C)c1 | ? | -19% | 18µM* | ? | -5% | /
CC(C)C[C@@H](CNCC(=O)[C@H](Cc1c[nH]c2ccccc12)NC(=O)c1[nH]cnc1C(=O)N[C@@H](C)CN)NC(=O)c1nc[nH]c1C(=O)N[C@@H](CC(=O)O)C(=O)O | 22% | / | 20µM* | / | / | /
CCOc1ccc(NC(=O)CC2SC(=O)N(c3ccccc3)C2=O)cc1 (stereo not given) | -4% | ? | -29% | / | 10µM* | 4%
CC(=O)c1ccc(NS(=O)(=O)Cc2ccccc2)cc1 | 60% | 1% | -18% | 10%[59 µM] | 25% | 6%
COC(=O)N/N=C/c1ccc(OC(=O)/C=C/c2ccco2)cc1 | -21% | 71µM* | ? | / | -18% | -9%
Cc1cccc(NC(=O)Nc2c(C)n(C)n(-c3ccccc3)c2=O)c1C | 26% | 2% | 5% | 35% | 20% | /
C/C(CCc1ccccc1)=N\NC(=S)NCCc1ccccc1 | -22% | 40µM* | ? | ? | 1% | /
COc1ccc(-n2c(CNC(=O)COc3ccc(Cl)cc3)n[nH]c2=S)cc1 | -6% | -6% | 13µM* | 2.5µM* | 8% | 11%
O=C1CS/C(=N\NC(=O)c2ccccc2)N1 | 31% | -36% | ? | 2.5µM* | -11% | 2%
COc1ccc(OCC(=O)NNC(=O)Cn2c(=O)cnc3ccccc32)cc1 | 44% | ? | -1% | 71µM* | / | -3%
CN1CCN(C(CNC(=O)C(=O)Nc2ccc3c(c2)OCO3)c2ccc(F)cc2)CC1 (stereo not given) | -18% | 7% | -24% | 50µM* | / | -5%
C=CCn1c(=O)c2c(nc(-c3ccc(S(=O)(=O)O)cc3)n2C)n(C)c1=O | 20% | / | ? | 12µM* | 6% | /
CCNC(=S)N(Cc1cc2cc(C)ccc2[nH]c1=O)C1CCCC1 | 14% | ? | -22% | ? | 56µM* | -18%
Cc1cccc(N2CCN(C(=O)CN3C(=O)NC(C)(C4CC4)C3=O)CC2)c1C (stereo not given) | 17% | 12% | -16% | 56µM* | / | -4%
Cc1ccc(N2CC(C(=O)Nc3nnc(SCCN4CCOCC4)s3)CC2=O)cc1C (stereo not given) | 29% | -13% | -13% | -35%[12.7 µM] | -6% | /
COc1ccc(NC(=O)c2ccc(C#N)cc2)cc1NS(=O)(=O)c1ccc(F)cc1 | 43% | -1% | 6%[57.1 µM] | 8.9µM* | -13% | -3%
